DT40 TDP1 no CPT = qHTS for Inhibitors of human tyrosyl-DNA phosphodiesterase 1 (TDP1): qHTS in cells in absence of CPT | DT40 Tdp1-/- hTDP1 cells, no CPT, ATP luminescence, 48 h | Potency, µM (titrated, usually from 46.2 µM), inactives show at the highest dose activity change, negative = growth inhibition, hits mostly inhibitors | 15% of 420,000 active | AID 686978, 2013; note: potency is the fitted concentration of half-maximal effect; % is set by controls: 0 for no effect and ±100 for the full control effect; nearly all actives have a fitted effect of over 55% in size
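Readout: luminescence from CellTiter-Glo after 30 min in the dark at RT. Cells: DT40 Tdp1-/- with stable hTDP1, 400/well. Exposure: compounds alone, ≥48 hr, 37 °C.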
DT40 TDP1 CPT = qHTS for Inhibitors of human tyrosyl-DNA phosphodiesterase 1 (TDP1): qHTS in cells in presence of CPT. chicken DT40 Tdp1-/-;hTDP1 cells + 20 nM CPT, ATP luminescence, 48 h. Potency, µM (series often up to 46.2 µM), for inactives: at the highest dose activity change, negative = growth inhibition, most hits filed as inhibitors. 12% of 420,000 active; note: potency is the fitted concentration of half-maximal effect; % is set by controls: 0 for no effect and ±100 for the full control effect; nearly all actives have a fitted effect of over 55% in size
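Chicken DT40 Tdp1-/- cells complemented with human TDP1, 400 cells/well, exposed to compounds plus 20 nM camptothecin for at least 48 h at 37 C; viability read as ATP content by CellTiter-Glo luminescence.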
TDP1 inh = qHTS Assay for Inhibitors of Tyrosyl-DNA Phosphodiesterase (TDP1) | Tyrosyl-DNA phosphodiesterase 1 (Homo sapiens), Q9NUW8 | recombinant TDP1, AlphaScreen DNA substrate cleavage | Potency, µM (titrated, usually from 130 µM), for inactives: at the top dose activity change, negative = inhibition, most hits filed as inhibitors | 0.28% of 350,000 active | AID 485290, 2010; note: potency is the fitted concentration of half-maximal effect; % is set by controls: 0 for no effect and ±100 for the full control effect; nearly all actives have a fitted effect of over 40% in size
Target sequence (Q9NUW8 whole entry, looked up): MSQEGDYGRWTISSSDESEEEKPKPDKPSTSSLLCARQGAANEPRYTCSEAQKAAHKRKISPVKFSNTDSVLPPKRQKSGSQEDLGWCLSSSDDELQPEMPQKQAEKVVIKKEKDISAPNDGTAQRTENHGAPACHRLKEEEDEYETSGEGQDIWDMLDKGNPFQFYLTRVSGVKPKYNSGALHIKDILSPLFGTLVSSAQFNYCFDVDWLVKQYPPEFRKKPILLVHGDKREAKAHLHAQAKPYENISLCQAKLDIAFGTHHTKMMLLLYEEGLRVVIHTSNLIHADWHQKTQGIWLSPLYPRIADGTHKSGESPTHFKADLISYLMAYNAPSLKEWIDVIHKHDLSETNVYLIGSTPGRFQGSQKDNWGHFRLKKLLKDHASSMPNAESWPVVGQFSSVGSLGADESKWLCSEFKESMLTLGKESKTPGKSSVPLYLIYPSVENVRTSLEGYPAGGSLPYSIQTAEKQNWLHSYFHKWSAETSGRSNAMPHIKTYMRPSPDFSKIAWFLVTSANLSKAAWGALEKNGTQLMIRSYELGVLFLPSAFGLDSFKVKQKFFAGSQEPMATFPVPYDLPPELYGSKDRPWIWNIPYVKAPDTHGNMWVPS
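Recombinant E. coli-expressed Tdp1 (1 nM) preincubated with compound 15 min at RT, then 5'-biotin/3'-phosphotyrosine-FITC DNA substrate (15 nM) added for 5 min. AlphaScreen beads (10 ug/ml) added, 10 min RT; tyrosine-FITC cleavage read as signal loss.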
uPA generation = qHTS for Inhibitors of Cell Surface uPA Generation | cell surface uPA generation assay, qHTS | Potency, µM (highest dose often 38.3 µM), without a hit: at the top dose activity change, negative = inhibition, actives largely listed as inhibitors | 0.31% of 330,000 active; active = well fitted inhibition curve with a large enough effect; inconclusive = small, poorly fitted or top-dose-only effect; inactive = no such curve, though single readings can be large or run the other way; tested in mouse RAW 264.7 cells; note: potency is the fitted concentration of half-maximal effect; % is set by controls: 0 for no effect and ±100 for the full control effect; nearly all actives have a fitted effect of over 55% in size
miR-21 reporter = qHTS Assay for Modulators of miRNAs and/orActivators of miR-21; 340,000 tested, under 10 active; HeLa miR-21 FLuc reporter, luciferase, 48 h; AID 2288, 2010; Potency, µM (highest dose often 38.3 µM), for the others: at the highest dose activity change, positive = activation, most hits filed as activators;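 note: % of control where 0% means no effect; miR-21 action dims this reporter so a rising signal means less miR-21 action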
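HeLa cells stably expressing CMV-driven firefly luciferase with a downstream miR-21 binding sequence, endogenously expressing miR-21, were treated with titrations (up to about 40uM final) for 48 hours at 37 degree Celsius. Luciferase luminescence was read after lysis.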
Numbers without * were called inactive; ? = inconclusive; / = no result shown; [ ] = another dose, or the depositor's remark. An excerpt weighted towards active compounds, which were near 16% of everything screened. Unless noted, calls come from the whole dose curve; as a rule, active = well fitted curve in the direction sought with a large enough effect; inconclusive = small, poorly fitted or top-dose-only effect, or another doubt; inactive = no such curve, though single readings can be large; an effect the other way counts as inactive or inconclusive.

SMILES | DT40 TDP1 no CPT | DT40 TDP1 CPT | TDP1 inh | uPA generation | miR-21 reporter
CN(C)c1cccc(C(=O)OCC(=O)N2CCc3ccccc3C2)c1 | -18.7% | -15.1% | 2.5% | 2.2% | -6.0%
N#Cc1cc2cc3c(cc2nc1N1CCCCC1)OCCO3 | ? | ? | 4.2% | 0.5% | -23.6%
O=c1c(-c2ccccc2)nc2cnc(N3CCOCC3)nc2n1C[C@H]1CCCO1 | 12.1% | 0.3% | / | / | /
COc1ccc(CCNC(=O)CSc2nnc(-c3ccc(C)cc3)c(-c3ccc(C)cc3)n2)cc1OC | 16.4µM* | ? | 13.0% | / | 10.0%
Cc1ccc(C)c(SCC(=O)NCC(c2ccco2)N2CCCCC2)c1 (stereo not given) | 20.6µM* | ? | / | 0.5% | /
Cc1ccc(C(O)c2nc3ccccc3n2C(C)C)cc1 (stereo not given) | ? | ? | 4.5% | 2.3% | 4.6%
CNC(=O)/C(C#N)=C/c1ccc(-c2ccc(OC)cc2[N+](=O)[O-])o1 | ? | ? | -5.6% | -6.8% | -77.3%
COc1cccc(CN2CCN(C(=O)c3ccc(-c4ccccc4)cc3)CC2)c1OC | -2.6% | ? | -2.5% | -0.4% | -1.6%
COc1cccc(C(=O)Nc2c3c(nn2-c2ccc(C)cc2C)CS(=O)(=O)C3)c1OC | 23.1µM* | ? | 7.8% | / | 11.0%
CC(=O)c1ccccc1C(=O)N1CCCC(CCC(=O)N2CCN(c3ccccn3)CC2)C1 (stereo not given) | -27.6% | -12.7% | 2.7% | -2.9% | 0.6%
Cc1ccccc1/C=c1\s/c(=C\C(=O)C(C)(C)C)[nH]c1=O | 10.3µM* | 13µM* | -1.9% | -10.6% | 14.4%
O=C(COc1ccc(Cl)cc1)Nc1ccc2[nH]ncc2c1 | 20.6µM* | ? | / | -0.4% | -1.5%
CC(=O)O[C@H]1C2=C(C(=O)[C@H]3O[C@@H]31)[C@@H]1[C@@H]3[C@@H](C)OC=C4[C@H](O)[C@H]5O[C@@H]5C(=O)[C@]43C2O[C@H]1C | / | / | 3.7%[21 µM] | / | /
COc1ccc(OCCNC(=S)Nc2cccc3ccccc23)cc1 | 23.1µM* | -20.6% | 8.4% | / | -17.3%
COc1ccccc1N1CCN(C(=O)c2oc3c(c2C)C(=O)CC(C)(C)C3)CC1 | 6.51µM* | 14.6µM* | 3.6% | -12.0% | 20.9%
O=S1(=O)CCO[C@H]2Cc3ccccc3[C@H]2N1Cc1cccc(Cl)c1 | 17.8µM* | ? | / | -3.8% | 3.6%
COc1ccccc1N1CCN(c2cc(C)nc3nc(-c4ccc(Cl)cc4)nn23)CC1 | ? | -19.4% | 4.7% | / | -2.9%
Cc1cc(NC(=O)c2cccnc2)ccc1NC(=O)c1cc2ccccc2o1 | 10.3µM* | 13µM* | 0.6% | 8.8% | 18.4%
CCOC(=O)N1CCC(NC(=O)C2CCCN(Cc3nc(-c4cccc(Cl)c4)oc3C)C2)CC1 (stereo not given) | 0.731µM* | 0.82µM* | 2.9% | -18.1% | 2.4%
CCn1c(CN2CCC(C)CC2)nc2cc(NC(=O)c3ccc([N+](=O)[O-])cc3)ccc21 | ? | ? | -1.6% | / | 1.6%
OCCN(CCO)CC(O)COCCC12CC3CC(CC(C3)C1)C2 (stereo not given) | 20.6µM* | ? | -11.4% | 2.1% | -12.6%
CC1CC(C)(C)CC2(C1)NC(=O)N(CC(=O)N1CCN(S(=O)(=O)c3cccs3)CC1)C2=O (stereo not given) | ? | ? | 0.9% | 11.0% | /
CCOC(=O)Cc1c(C)nc2c(-c3ccccc3)c(C)[nH]n2c1=O | ? | -9.0% | 5.3% | 5.5% | 1.5%
CCCCc1c(O)n(-c2ccccc2)[nH]c1=O | / | / | 0.0% | / | /
Cc1ccccc1S(=O)(=O)Cc1ccc(C(=O)N2CCN(c3cccc(C)c3C)CC2)o1 | 4.11µM* | 5.17µM* | 2.6% | -17.1% | 27.9%
SMILES | DT40 TDP1 no CPT | DT40 TDP1 CPT | TDP1 inh | uPA generation | miR-21 reporter
Cc1cc(C(=O)COc2cccc(-n3cnnn3)c2)c(C)n1-c1ccccc1 | 20.6µM* | 23.1µM* | 5.8% | -6.4% | 12.9%
CSCCC(NC(=O)c1ccc(Cl)cc1Cl)C(=O)N1CCN(C(=O)c2ccccc2)CC1 (stereo not given) | -4.8% | ? | / | -19.3% | /
O=C(CCCN1C(=O)/C(=C/c2ccccc2Cl)SC1=S)Nc1cccnc1 | 16.4µM* | 4.61µM* | 10.8% | ? | ?
O=C(c1noc2c1CCCCC2)N1CCN(c2cccc(Cl)c2)CC1 | ? | ? | -4.2% | / | -4.3%
O=S(=O)(NCCc1csc(-c2cccnc2)n1)c1ccc2c(c1)OCCO2 | -23.3% | ? | 3.1% | 1.8% | -6.0%
CC1(C(=O)NCc2cccc3ccccc23)CCN1Cc1ccccc1OC(F)F (stereo not given) | 14.6µM* | 20.6µM* | / | / | /
O=C(NC(c1ccc(-c2ccccc2)cc1)c1cnccn1)C1CCN(Cc2ccc3c(c2)OCO3)CC1 (stereo not given) | 5.17µM* | 5.8µM* | / | / | /
O=C1CCCN1c1ccc(S(=O)(=O)Nc2ccc3c(c2)OCCO3)cc1 | 2.91µM* | 3.26µM* | 2.2% | ? | 21.7%
COC(=O)C1CCN(c2ccc([N+](=O)[O-])cc2)CC1 | 3.4% | 0.0% | 7.5% | -0.1% | -2.9%
Cc1nn2c(=O)cc(COC(=O)c3ccc(NC(=O)COc4ccc(C)c(C)c4)cc3)nc2s1 | ? | -29.8% | 8.8% | / | 0.4%
O=C(Nc1ccc(N2CCOCC2)cc1)C1CC(O)CN1S(=O)(=O)c1ccc(Cl)cc1 (stereo not given) | -18.0% | -22.8% | 2.6% | 2.6% | -9.2%
CCc1nc2c(OCc3ccc(Cl)cc3Cl)cccn2c1N(C)C(=O)CC(C)C | 6.51µM* | ? | / | / | /
COc1cccc(/C=C/C(=O)c2ccc(C)c([N+](=O)[O-])c2)c1 | 20.6µM* | ? | -3.4% | -17.2% | -8.8%
O=C(CCCc1nc(-c2ccc(Cl)cc2)no1)N1CCOCC1 | 16.4µM* | 23.1µM* | 7.2% | / | 1.3%
N#C/C(=C\c1ccc(O)c(Br)c1)C(=O)NCc1ccccc1 | -18.0% | -19.2% | -8.2% | -0.6% | -2.7%
COc1ccc(CCNC(=O)CSCc2ccc(Cl)cc2)cc1OC | ? | ? | 0.0% | -0.9% | 7.5%
O=S(=O)(CCOc1ccccc1)c1nc2ccccc2[nH]1 | 23.1µM* | ? | -3.3% | -5.8% | 15.7%
O=[N+]([O-])c1ccc(S(=O)(=O)Nc2ccc(-c3ccccc3)cc2)cc1 | 13µM* | ? | / | / | /
CCc1ccccc1NC(=O)CN(C)C(=O)Cn1ncc(Cl)c(Cl)c1=O | 6.51µM* | 5.8µM* | 0.6% | -0.1% | ?
CC12C(=O)N(c3nccs3)C(=O)C1C1C=CC2C1 (stereo not given) | -16.9% | -4.3% | 22.4µM* | 2.8% | -8.2%

High-throughput results: PubChem BioAssay, National Center for Advancing Translational Sciences (NCATS)
